Reference: PubChem BioAssay (NCATS)

Test: qHTS profiling of the MIPE4 collection as inhibitors of Plasmodium falciparum (DD2) proliferation (Rep 2) (AID 743346)
Details: P. falciparum Dd2 in erythrocytes, SYBR Green DNA, 72 h; at 28.5 µM unless noted
Description: Plasmodium falciparum is a virulent malarial parasite that kills 1-2 million people worldwide each year. Transmitted by mosquitoes, the sporozoite form of the parasite enters the blood stream to infect hepatocytes, where they become merozoites that infect red blood cells (erythrocytes). Within erythrocytes, merozoites begin a […] cycle of growth and division, after which the parasite is released to infect new red blood cells. Gametocytes, which form within erythrocytes as well, circulate in the bloodstream and are ingested by the mosquito, thereby completing the life cycle. To profile malarial isolates for differential chemical responses and to identify inhibitors of malarial growth, an assay that measures P. falciparum growth and replication within erythrocytes was employed. This assay uses a DNA binding fluorescent dye (SYBR Green) to detect parasite DNA following cell lysis. Because mature erythrocytes lack DNA, only Plasmodium-derived DNA is detected.
The SYBR Green viability assay was adapted from a method described previously (Plouffe et al., 2008). For screening 3 ul culture medium was dispensed into 1536 well black clear bottom plates (Aurora Biotechnologies) using a Multidrop Combi (Thermo Fisher Scientific Inc.), 23 nL compounds in DMSO were added by a pin tool (Kalypsys), and 5 ul of erythrocytes infected with P. falciparum (0.3% parasitemia, 2.5% hematocrit final concentration) were added. The plates were incubated at 37 C in a humidified incubator in 5% CO2 for 72 h, and 2 ul lysis buffer (20 mM Tris HCl, 10 mM EDTA, 0.16% saponin, 1.6% triton X, 10X SYBR Green I supplied as 10,000X […] by Invitrogen) was added to each well. The plates were mixed for 25 sec with gentle shaking and incubated overnight at room temperature in the dark. The following morning, fluorescence intensity at 485(14) nm excitation and 535(25) nm emission wavelengths was measured on an EnVision (Perkin Elmer) plate reader. Plate reads were normalized relative to the control inhibitor (0.29 uM artemisinin) and vehicle (DMSO) wells present on each plate and then corrected by an algorithm using vehicle-only control plates at the beginning and end of the compound plate stack.
`CN1[C@H]2CC(OC(=O)[C@@H](CO)c3ccccc3)C[C@H]1[C@H]1O[C@H]12` (stereo not given in full) gave a parasite growth, % of control (lower = inhibition) of 72.3%.
For `CCOC1OC(=O)C[C@H]1NC(=O)[C@@H]1CCCN1C(=O)[C@@H](NC(=O)c1ccc(N)c(Cl)c1)C(C)(C)C` (stereo not given in full), the parasite growth, % of control (lower = inhibition) was 67.6%.
Work on `Cc1cn([C@@H]2C[C@@H](O)[C@H](CO)O2)c(=O)[nH]c1=O` yielded a parasite growth, % of control (lower = inhibition) of 94.9%.
`CCN1C[C@H](C)n2c(c(O)c3c(=O)n(Cc4ccc(F)c(Cl)c4)nc(C(=O)NC)c32)C1=O` gave a parasite growth, % of control (lower = inhibition) of 45.4%.
With `CN1C(=O)C[C@H](C(=O)N[C@@H](Cc2cnc[nH]2)C(=O)N2CCC[C@@H]2C(N)=O)NC1=O` the parasite growth, % of control (lower = inhibition) was 70.2%.
Work on `O=c1[nH]c(=O)n([C@H]2C[C@@H](O)[C@@H](CO)O2)cc1C=CBr` yielded a parasite growth, % of control (lower = inhibition) of 157%.
`CC(C)OC(=O)[C@H](C)N[P@](=O)(OC[C@H]1O[C@@H](n2ccc(=O)[nH]c2=O)[C@](C)(F)[C@H]1O)Oc1ccccc1` gave a parasite growth, % of control (lower = inhibition) of 78.3%.
Compound `C[C@H]1[C@H](NC(=O)C(=NOC(C)(C)C(=O)O)c2csc(N)n2)C(=O)N1S(=O)(=O)O` has a parasite growth, % of control (lower = inhibition) of 91.7%.
`c1coc(CNc2ncnc3nc[nH]c23)c1` gave a parasite growth, % of control (lower = inhibition) of 80%.
`O=C(C[C@@H]1NCCC[C@@H]1O)Cn1cnc2ccccc2c1=O` showed a parasite growth, % of control (lower = inhibition) of 22.5%.
Work on `CCCNC(=O)Nc1ccc(Oc2ncnc3cc(OC)c(OC)cc23)cc1Cl` yielded a parasite growth, % of control (lower = inhibition) of 30.3%.
Work on `O=C1CC[C@@]2(O)[C@H]3Cc4ccc(O)c5c4C2(CCN3CC2CC2)[C@H]1O5` yielded a parasite growth, % of control (lower = inhibition) of 59.1%.
For `COc1ccc(CCC(=O)Nc2nc3ccc(Cl)cc3s2)cc1OC`, the parasite growth, % of control (lower = inhibition) was 46.1%.
`CC1(C)CC(O)CC(C)(C)N1[O]` showed a parasite growth, % of control (lower = inhibition) of 73%.
Work on `NC(=O)c1ncn([C@@H]2O[C@H](CO)[C@@H](O)[C@@H]2O)n1` yielded a parasite growth, % of control (lower = inhibition) of 53.8%.
For `C[C@H](CCC(=O)O)[C@H]1CC[C@H]2[C@H]3[C@@H](CC[C@]12C)[C@@]1(C)CC[C@@H](O)C[C@H]1C[C@@H]3O`, the parasite growth, % of control (lower = inhibition) was 16.6%.
Work on `CC[C@H](C=C[C@@H](C)[C@H]1CC[C@H]2[C@@H]3CC=C4C[C@@H](O)CC[C@]4(C)[C@@H]3CC[C@]12C)C(C)C` yielded a parasite growth, % of control (lower = inhibition) of 117% [at 9.64 µM].
In the case of `COc1ccc2cc1Oc1ccc(cc1)C[C@H]1c3cc(c(OC)cc3CCN1C)Oc1c(OC)c(OC)cc3c1[C@H](C2)N(C)CC3`, the parasite growth, % of control (lower = inhibition) is reported as 50.7%.
`O=C1c2cccc(O)c2C(=O)c2c(O)cc(CO)cc21` showed a parasite growth, % of control (lower = inhibition) of 97.1%.
In the case of `COc1cc(CNC(=O)CCCCC=CC(C)C)ccc1O`, the parasite growth, % of control (lower = inhibition) is reported as 129%.
With `CC(=O)[C@H]1CC[C@H]2[C@@H]3CCC4=CC(=O)CC[C@]4(C)[C@H]3CC[C@]12C` the parasite growth, % of control (lower = inhibition) was 30.4%.
`COC(=O)C[C@](O)(CCCC(C)(C)O)C(=O)O[C@@H]1C(OC)=C[C@]23CCCN2CCc2cc4c(cc2[C@H]13)OCO4` showed a parasite growth, % of control (lower = inhibition) of 67.1%.
For `CON=C(C(=O)N[C@@H]1C(=O)N2C(C(=O)O)=C(Cn3ccc(=N)n3CCO)CS[C@H]12)c1csc(N)n1`, the parasite growth, % of control (lower = inhibition) was 92%.
Work on `C[N+](C)([O-])CCNc1ccc(NCC[N+](C)(C)[O-])c2c1C(=O)c1c(O)ccc(O)c1C2=O` yielded a parasite growth, % of control (lower = inhibition) of 41.1%.
In the case of `COc1ccc(C2(C#N)CCC(C(=O)O)CC2)cc1OC1CCCC1` (stereo not given), the parasite growth, % of control (lower = inhibition) is reported as 88.4%.
`CC(C(=O)O)c1ccc(-c2ccccc2)c(F)c1` (stereo not given) gave a parasite growth, % of control (lower = inhibition) of 114%.
`C[C@@H]1C(=O)O[C@H]2CC34[C@H]5C[C@@H](C(C)(C)C)C36[C@H](OC(=O)[C@@H]6O)O[C@@]4(C(=O)O5)[C@]21O` (stereo not given in full) showed a parasite growth, % of control (lower = inhibition) of 91.1%.
For `C=C(C)[C@@H]1CC[C@]2(C(=O)O)CC[C@]3(C)[C@H](CC[C@@H]4[C@@]5(C)CC[C@H](O)C(C)(C)[C@@H]5CC[C@]43C)[C@@H]12`, the parasite growth, % of control (lower = inhibition) was 97%.
`Nc1nc(OCc2ccccc2)c2[nH]cnc2n1` showed a parasite growth, % of control (lower = inhibition) of 72.1%.
For `CNC1[C@H](O)C(O[C@@H]2C(O)C(O[C@H]3O[C@H]([C@@H](C)NC)CC[C@H]3N)[C@@H](N)C[C@H]2N)OC[C@]1(C)O` (stereo not given in full), the parasite growth, % of control (lower = inhibition) was 111%.
For `C[C@H](CCC(=O)O)[C@H]1CC[C@H]2[C@@H]3[C@H](O)C[C@@H]4C[C@H](O)CC[C@]4(C)[C@@H]3CC[C@]12C`, the parasite growth, % of control (lower = inhibition) was 67.3%.
For `CC(N[C@H]1CCCC[C@H]1NC(=O)c1ccc(Cl)cc1)c1cccc2ccccc12` (stereo not given in full), the parasite growth, % of control (lower = inhibition) was 64%.
For `OC[C@H]1OC(O)C[C@@H](O)[C@H]1O` (stereo not given in full), the parasite growth, % of control (lower = inhibition) was 96%.
In the case of `Cc1ncc(C[n+]2csc(CCO)c2C)c(=O)[nH]1`, the parasite growth, % of control (lower = inhibition) is reported as 113%.
`NC(=O)c1cccc(-c2cccc(OC(=O)NC3CCCCC3)c2)c1` showed a parasite growth, % of control (lower = inhibition) of 37.9%.
Work on `COC1CCC(N(C(=O)C2CCC(C)CC2)c2cc(C3=CCCCC3)sc2C(=O)O)CC1` (stereo not given) yielded a parasite growth, % of control (lower = inhibition) of 44.7%.
`CN[C@H](CC(C)C)C(=O)N[C@H]1C(=O)N[C@@H](CC(N)=O)C(=O)N[C@@H]2C(=O)N[C@H]3C(=O)N[C@H](C(=O)N[C@H](C(=O)O)c4cc(O)cc(O)c4-c4cc3ccc4O)[C@H](O)c3ccc(c(Cl)c3)Oc3cc2cc(c3O[C@@H]2O[C@H](CO)[C@@H](O)[C@H](O)[C@@H]2O[C@H]2C[C@](C)(N)[C@H](O)[C@H](C)O2)Oc2ccc(cc2Cl)[C@H]1O` gave a parasite growth, % of control (lower = inhibition) of 150%.
Compound `NC1=N[C@H]2[C@H](CS[C@H]2CCCCC(=O)O)N1` has a parasite growth, % of control (lower = inhibition) of 82% [at 9.64 µM].
Compound `CCC(CC)[C@H](NC(C)=O)[C@@H]1[C@H](O)[C@@H](C(=O)O)C[C@@H]1N=C(N)N` has a parasite growth, % of control (lower = inhibition) of 112%.
With `CC(=O)O[C@H]1C[C@@H]2CC[C@H]3[C@H]4C[C@H]([N+]5(C)CCCCC5)[C@@H](OC(C)=O)[C@@]4(C)CC[C@@H]3[C@@]2(C)C[C@H]1[N+]1(C)CCCCC1` the parasite growth, % of control (lower = inhibition) was 58.4%.
